Inconclusive results are not listed. Calls of active or inactive are those of the source. The call rests on the fitted dose curve; in most records, active means well fitted curve in the direction sought with a large enough effect in the repeat runs; inconclusive means weak or mixed curves; inactive means no such curve, though single readings can be large; an effect the other way counts as inactive or inconclusive.

Assay [1] in a line: Caspase-3/7 induction in HepG2 cells by small molecules, qHTS assay (AID 1346978). Further: nearly all actives have a fitted effect of over 15% in size. Further: potency means the concentration at half of the fitted maximal effect. An outline of the steps:
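Caspase-3/7 induction was measured by Caspase-Glo 3/7 luminescence (30 min, room temperature) after a 17 hr compound exposure of wild-type HepG2 cells seeded at 2,000 per well and pre-incubated 5 hr.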
Background: In qHTS, concentration-response curves come from the screen itself.

Assay [2] can be described thus: Caspase-3/7 induction in CHO-K1 cells by small molecules, qHTS assay (AID 1346980). Further: nearly all actives have a fitted effect of over 15% in size. An outline of the steps: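 Luminescent Caspase-Glo 3/7 read (30min, room temperature) quantified apoptosis induction. Cells were wild-type CHO-K1, treated with compound for 17hr at 37 C and 5% CO2.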
Assay [3] in a line: Caspase-3/7 induction in HepG2 cells by small molecules, qHTS cell viability counter screen (AID 1346981). Further: nearly all actives have a fitted effect of over 30% in size. Further: potency means the concentration at half of the fitted maximal effect. An outline of the steps: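 Steps: seed 2,000 HepG2 cells per well; incubate 5 hr at 37 C; pin-add compounds in DMSO; incubate 16 hr; add CellTiter-Fluor; after 1 hr at 37 C and 5% CO2, read fluorescence.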
The target of assay [4] is Nuclear receptor subfamily 1 group I member 2 (Homo sapiens) (UniProt O75469). In words: Human pregnane X receptor (PXR) small molecule agonists, qHTS assay (AID 1346982). Further: nearly all actives have a fitted effect of over 35% in size. Further: potency means the concentration at half of the fitted maximal effect. An outline of the steps:
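Agonist mode qHTS: PXR-Luc HepG2 cells plated 5 hr before DMSO-dissolved compounds were pinned in, cultured 24 hr at 37 C, 5% CO2; ONE-Glo luminescence readout.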

The target of assay [5] is Cytochrome P450 2D6 (Homo sapiens) (UniProt P10635). As to the kind of experiment: Cytochrome P450 Family 2 Subfamily D Member 6 (CYP2D6) small molecule antagonists: luciferase reporter qHTS assay (AID 1671196). Further: nearly all actives have a fitted effect of over 50% in size. Further: potency means the concentration at half of the fitted maximal effect. An outline of the steps:
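P450-Glo format: CYP2D6 converts a proluciferin substrate to luciferin in an NADPH-driven reaction lasting 1 h at room temperature. Light output, proportional to CYP2D6 activity, reflects interference by test chemicals.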

For assay [6], the target named is Cytochrome P450 2C19 (Homo sapiens) (UniProt P33261). As to the kind of experiment: Cytochrome P450 Family 2 Subfamily C Member 19 (CYP2C19) small molecule antagonists: luciferase reporter qHTS assay (AID 1671197). Further: potency means the concentration at half of the fitted maximal effect; nearly all actives have a fitted effect of over 65% in size. An outline of the steps:
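Inhibition of CYP2C19 was scored from loss of luminescence in a P450-Glo proluciferin substrate assay, NADPH-started and run 1 h at 37C, with ketoconazole as positive control.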
On the technique in general: Reporter assays use an easily measured gene product as a stand-in for the process of interest.

Assay [7] concerns the target Cytochrome P450 2C9 (Homo sapiens) (UniProt P11712). In words: Cytochrome P450 Family 2 Subfamily C Member 9 (CYP2C9) small molecule antagonists: luciferase reporter qHTS assay (AID 1671198). Further: potency means the concentration at half of the fitted maximal effect; nearly all actives have a fitted effect of over 50% in size. An outline of the steps: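 Enzyme-substrate mix preincubated with compound 10 min at room temperature; reaction started with NADPH regeneration solution, 1 h 37C. Luminescent luciferin product read after 20 min detection reagent.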

For assay [8], the target named is Cytochrome P450 1A2 (Homo sapiens) (UniProt P05177). As to the kind of experiment: Cytochrome P450 Family 1 Subfamily A Member 2 (CYP1A2) small molecule antagonists: luciferase reporter qHTS assay (AID 1671199). Further: nearly all actives have a fitted effect of over 50% in size. Further: potency means the concentration at half of the fitted maximal effect. An outline of the steps: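 Inhibition of CYP1A2 conversion of proluciferin to luciferin, detected by luminescence. Reaction run 1 h at room temperature with NADPH regeneration after brief compound preincubation.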
Chain of Cytochrome P450 1A2 (Homo sapiens) (P05177 whole entry, looked up): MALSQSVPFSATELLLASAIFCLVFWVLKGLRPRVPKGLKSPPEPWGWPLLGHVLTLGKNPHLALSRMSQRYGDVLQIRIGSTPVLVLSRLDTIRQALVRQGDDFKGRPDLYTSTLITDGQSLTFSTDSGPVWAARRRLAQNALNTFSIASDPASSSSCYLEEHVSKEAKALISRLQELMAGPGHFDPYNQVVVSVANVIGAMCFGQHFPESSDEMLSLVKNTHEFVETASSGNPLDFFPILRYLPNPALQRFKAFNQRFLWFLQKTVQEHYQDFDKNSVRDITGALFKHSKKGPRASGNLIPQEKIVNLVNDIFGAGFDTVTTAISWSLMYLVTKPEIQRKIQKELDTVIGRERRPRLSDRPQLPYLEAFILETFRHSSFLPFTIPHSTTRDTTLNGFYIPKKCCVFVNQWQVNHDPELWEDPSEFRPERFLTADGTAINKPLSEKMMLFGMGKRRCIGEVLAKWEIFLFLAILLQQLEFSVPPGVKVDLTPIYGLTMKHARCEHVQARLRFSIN

Assay [9] concerns the target Voltage-gated inwardly rectifying potassium channel KCNH2 (Homo sapiens) (UniProt Q12809). In words: Human Ether-a-go-go-Related Gene (hERG) channel small molecule antagonists: fluorescence cell-based qHTS assay (AID 1671200). Further: nearly all actives have a fitted effect of over 50% in size. Further: potency means the concentration at half of the fitted maximal effect. An outline of the steps:
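First, 1000 cells per well are seeded and cultured overnight at 37 C. Next, FluxOR II dye is loaded for 1 h at room temperature, protected from light. After 10 more minutes, stimulus is added and fluorescence is read.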

Assay [10] has as its target Cytochrome P450 3A4 (Homo sapiens) (UniProt P08684). In words: Cytochrome P450 Family 3 Subfamily A Member 4 (CYP3A4) small molecule antagonists: luciferase reporter qHTS assay (AID 1671201). Further: nearly all actives have a fitted effect of over 50% in size. Further: potency means the concentration at half of the fitted maximal effect. An outline of the steps:
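Enzyme and proluciferin substrate are mixed with test chemicals for 10 min, then NADPH regeneration system drives turnover for 1 h at room temperature. A detection reagent halts the reaction; luminescence after 20 min gives relative activity.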

Assay [11] has as its target Nuclear receptor subfamily 1 group I member 2 (Homo sapiens) (UniProt O75469). As to the kind of experiment: CYP3A4 induction through human pregnane X receptor (PXR) by small molecules, qHTS assay (AID 1346984). Further: nearly all actives have a fitted effect of over 40% in size. An outline of the steps: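 Steps: seed DPX-2 cells, 5 hr at 37C; pin-transfer compounds; 24 hr at 37C; add Luciferin-IPA (3uM final), 3 hr at 37C; add One-Glo, 30 min RT; read luminescence.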

For assay [12] the target is unchanged. In words: Human pregnane X receptor (PXR) activation by small molecules, qHTS assay (AID 1346985). Further: nearly all actives have a fitted effect of over 40% in size. An outline of the steps:
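DPX-2 cells (HepG2 co-transfected with a PXR response element and a CYP3A4-promoter luciferase construct) were seeded at 2,000 per well, rested 5 hr at 37C, then exposed to DMSO-dissolved compounds for 24 hr. Activation was read as luciferase luminescence.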

The nature of assay [13]: Caspase-3/7 induction in CHO-K1 cells by small molecules, qHTS cell viability counter screen (AID 1346979). Further: potency means the concentration at half of the fitted maximal effect; nearly all actives have a fitted effect of over 35% in size. An outline of the steps: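 Seeding: 1,500 CHO-K1 cells/well. Rest: 5hr, 37C. Treatment: compounds in DMSO, 16hr. Read: CellTiter-Fluor, 1hr, fluorescence.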

Chain of Cytochrome P450 2C19 (Homo sapiens) (P33261 whole entry, looked up): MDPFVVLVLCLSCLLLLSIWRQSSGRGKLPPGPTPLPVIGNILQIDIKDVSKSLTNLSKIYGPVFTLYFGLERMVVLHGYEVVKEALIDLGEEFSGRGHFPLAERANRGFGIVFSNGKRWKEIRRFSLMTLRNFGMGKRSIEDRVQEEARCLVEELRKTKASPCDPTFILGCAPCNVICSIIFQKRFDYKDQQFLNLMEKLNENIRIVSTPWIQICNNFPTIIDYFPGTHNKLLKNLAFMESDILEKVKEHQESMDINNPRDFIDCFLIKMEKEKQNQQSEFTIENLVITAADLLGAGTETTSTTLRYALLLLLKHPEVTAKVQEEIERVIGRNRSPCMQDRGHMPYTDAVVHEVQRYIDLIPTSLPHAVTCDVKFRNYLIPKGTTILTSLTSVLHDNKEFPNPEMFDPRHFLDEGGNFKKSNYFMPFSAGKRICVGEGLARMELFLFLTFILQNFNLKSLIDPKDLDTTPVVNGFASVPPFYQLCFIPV
Chain of Cytochrome P450 3A4 (Homo sapiens) (P08684 whole entry, looked up): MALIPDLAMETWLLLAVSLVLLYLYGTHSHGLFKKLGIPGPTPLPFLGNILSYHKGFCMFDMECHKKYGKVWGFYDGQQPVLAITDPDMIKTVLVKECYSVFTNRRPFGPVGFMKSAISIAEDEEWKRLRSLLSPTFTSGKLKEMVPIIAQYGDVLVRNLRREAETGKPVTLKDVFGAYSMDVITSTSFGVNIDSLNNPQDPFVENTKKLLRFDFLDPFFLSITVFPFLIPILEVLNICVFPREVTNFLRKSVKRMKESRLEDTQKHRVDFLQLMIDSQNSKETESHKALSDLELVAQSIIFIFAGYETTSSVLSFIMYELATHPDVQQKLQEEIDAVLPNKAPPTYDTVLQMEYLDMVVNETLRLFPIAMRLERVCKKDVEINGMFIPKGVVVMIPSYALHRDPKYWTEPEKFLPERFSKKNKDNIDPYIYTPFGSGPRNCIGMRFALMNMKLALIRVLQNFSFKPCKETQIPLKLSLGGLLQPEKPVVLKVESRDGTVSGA
Chain of Voltage-gated inwardly rectifying potassium channel KCNH2 (Homo sapiens) (Q12809 whole entry, looked up): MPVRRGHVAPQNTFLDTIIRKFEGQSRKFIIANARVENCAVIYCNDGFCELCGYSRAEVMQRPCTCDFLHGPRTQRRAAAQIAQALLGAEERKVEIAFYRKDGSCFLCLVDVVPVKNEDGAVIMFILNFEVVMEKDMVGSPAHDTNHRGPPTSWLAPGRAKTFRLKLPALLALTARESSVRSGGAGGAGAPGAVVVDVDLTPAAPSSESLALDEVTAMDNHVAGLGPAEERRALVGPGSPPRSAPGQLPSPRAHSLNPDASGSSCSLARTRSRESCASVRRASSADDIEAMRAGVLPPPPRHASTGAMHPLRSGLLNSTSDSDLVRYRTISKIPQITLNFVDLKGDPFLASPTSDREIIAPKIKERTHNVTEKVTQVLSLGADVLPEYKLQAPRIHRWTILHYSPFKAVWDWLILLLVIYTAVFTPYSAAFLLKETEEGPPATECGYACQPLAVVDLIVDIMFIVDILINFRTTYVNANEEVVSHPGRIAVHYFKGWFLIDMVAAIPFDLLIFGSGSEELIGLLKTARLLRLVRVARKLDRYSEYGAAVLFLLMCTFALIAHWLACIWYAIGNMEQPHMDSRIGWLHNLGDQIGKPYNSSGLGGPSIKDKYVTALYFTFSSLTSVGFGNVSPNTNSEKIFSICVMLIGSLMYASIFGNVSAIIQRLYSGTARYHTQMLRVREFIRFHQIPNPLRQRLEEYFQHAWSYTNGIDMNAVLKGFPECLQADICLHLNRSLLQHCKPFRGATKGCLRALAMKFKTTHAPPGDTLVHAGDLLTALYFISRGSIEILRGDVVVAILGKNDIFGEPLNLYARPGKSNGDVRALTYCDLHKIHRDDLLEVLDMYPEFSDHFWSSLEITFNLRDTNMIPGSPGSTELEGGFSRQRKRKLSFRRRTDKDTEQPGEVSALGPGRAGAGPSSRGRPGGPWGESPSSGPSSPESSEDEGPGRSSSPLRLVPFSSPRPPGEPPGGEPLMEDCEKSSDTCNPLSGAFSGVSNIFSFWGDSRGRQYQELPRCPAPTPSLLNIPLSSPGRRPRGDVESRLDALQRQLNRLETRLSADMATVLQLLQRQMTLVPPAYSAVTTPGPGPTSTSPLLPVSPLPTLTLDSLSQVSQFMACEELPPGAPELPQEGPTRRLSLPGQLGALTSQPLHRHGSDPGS
Chain of Nuclear receptor subfamily 1 group I member 2 (Homo sapiens) (O75469 whole entry, looked up): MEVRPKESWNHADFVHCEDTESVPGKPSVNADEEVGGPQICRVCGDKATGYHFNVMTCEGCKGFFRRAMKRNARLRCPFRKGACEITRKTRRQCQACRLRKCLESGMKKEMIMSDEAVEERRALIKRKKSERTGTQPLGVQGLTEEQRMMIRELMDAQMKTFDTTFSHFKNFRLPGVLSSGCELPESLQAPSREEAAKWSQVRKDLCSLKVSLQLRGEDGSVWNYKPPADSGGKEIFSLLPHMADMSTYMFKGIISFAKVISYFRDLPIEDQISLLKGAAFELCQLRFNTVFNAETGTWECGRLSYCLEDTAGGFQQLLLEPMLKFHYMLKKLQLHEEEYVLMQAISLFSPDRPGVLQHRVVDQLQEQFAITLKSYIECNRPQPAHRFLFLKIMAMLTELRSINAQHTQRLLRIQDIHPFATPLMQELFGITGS
Chain of Cytochrome P450 2C9 (Homo sapiens) (P11712 whole entry, looked up): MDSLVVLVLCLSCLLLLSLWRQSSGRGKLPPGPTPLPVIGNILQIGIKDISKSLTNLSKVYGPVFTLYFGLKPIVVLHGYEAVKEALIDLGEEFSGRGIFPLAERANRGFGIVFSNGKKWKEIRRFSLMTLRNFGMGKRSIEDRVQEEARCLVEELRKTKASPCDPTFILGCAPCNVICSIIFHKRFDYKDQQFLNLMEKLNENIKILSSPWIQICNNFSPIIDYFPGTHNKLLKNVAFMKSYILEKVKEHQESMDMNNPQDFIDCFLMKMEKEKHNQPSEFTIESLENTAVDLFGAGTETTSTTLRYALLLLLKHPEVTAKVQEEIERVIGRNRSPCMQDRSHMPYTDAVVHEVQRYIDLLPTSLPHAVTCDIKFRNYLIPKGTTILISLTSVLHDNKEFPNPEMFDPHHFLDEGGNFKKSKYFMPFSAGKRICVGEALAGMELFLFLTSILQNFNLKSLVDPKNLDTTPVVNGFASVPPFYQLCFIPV
Chain of Cytochrome P450 2D6 (Homo sapiens) (P10635 whole entry, looked up): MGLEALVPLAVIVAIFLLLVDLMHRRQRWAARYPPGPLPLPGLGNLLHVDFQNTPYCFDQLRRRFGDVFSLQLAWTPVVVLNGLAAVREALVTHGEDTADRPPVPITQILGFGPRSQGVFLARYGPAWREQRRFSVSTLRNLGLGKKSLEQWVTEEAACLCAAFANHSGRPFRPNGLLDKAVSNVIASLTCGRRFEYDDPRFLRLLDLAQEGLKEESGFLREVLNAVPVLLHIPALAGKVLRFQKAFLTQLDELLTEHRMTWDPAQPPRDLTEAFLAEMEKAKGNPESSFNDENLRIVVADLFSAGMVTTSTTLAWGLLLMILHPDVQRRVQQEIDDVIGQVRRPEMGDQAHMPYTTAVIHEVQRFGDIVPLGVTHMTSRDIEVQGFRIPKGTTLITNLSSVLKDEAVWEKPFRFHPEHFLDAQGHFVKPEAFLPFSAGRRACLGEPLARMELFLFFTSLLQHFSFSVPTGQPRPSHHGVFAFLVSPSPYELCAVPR

Consider `COC(=O)C1=C(C)NC(C)=C(C(=O)OCCc2ccc(N3CCN(C(c4ccccc4)c4ccccc4)CC3)cc2)C1c1cccc([N+](=O)[O-])c1` (centres undefined), for which the Potency entry in assay [1], in [2], in assay [3], in assay [4], in [5] and in [9] was “inactive” in each case. Also, the Potency in assay [6] is 7.76 µM (active); in assay [7], 0.436 µM (active); in assay [8], 14.4 µM (active).
As for `[Cl][Au]([Cl])[Cl]`, the Potency result in assay [1] and in assay [2] was “inactive” throughout. The Potency in [3] was 68.6 µM (active).
As to `O=C(O)c1ccc(Cl)c(Cl)c1`, the Potency entry in assay [1], in [2], in assay [3], in [4], in assay [5] and in assay [9] was “inactive” throughout. The Potency result in assay [10] is “inactive”.
As for `CCCCC(CC)CN=C(N)NC(N)=NCCCCCCN=C(N)NC(N)=NCC(CC)CCCC` (centres undefined), the Potency entry in assay [1], in assay [2], in assay [4], in assay [11], in assay [12] and in [9] was “inactive” in each case. In addition, the Potency in assay [3] is 26.6 µM (active); in [5], 1.23 µM (active); in assay [6], 17.4 µM (active); in [7] it was 17.4 µM (active); in assay [8] it was 32.3 µM (active).
For `CN(C)c1ccc(C2(c3ccc(N(C)C)cc3)OC(=O)c3cc(N(C)C)ccc32)cc1`, the Potency result in [1], in assay [2], in assay [3], in [4], in assay [5] and in assay [8] was “inactive” in each case. Further, the Potency result in assay [9] was “inactive”. Moreover, the Potency is 3.16 µM (active) in assay [7] and 2 µM (active) in assay [10].
Consider `NC(=O)C1(N2CCCCC2)CCN(CCCN2c3ccccc3CCc3ccc(Cl)cc32)CC1`, for which the Potency in [1] was 33.5 µM (active); in [13] it was 26.6 µM (active); in assay [4], 1.33 µM (active); in [5] it was 7.76 µM (active); in assay [7], 7.76 µM (active); in assay [9], 1.34 µM (active). Moreover, the Potency entry in assay [8] and in assay [10] was “inactive” in each case.
As to `CCCCCCCC[N+](CCCCCCCC)(CCCCCCCC)CCCCCCCC`, the Potency was 15.3 µM (active) in assay [1]; 8.62 µM (active) in assay [13]; 3.06 µM (active) in [4]; 0.563 µM (active) in [5]; 22.4 µM (active) in [6]; 35.5 µM (active) in [7]. In addition, the figures for the Potency in assay [8], in assay [9] and in assay [10] were 70.9 µM (active), 0.69 µM (active) and 1.59 µM (active), respectively.
Turning to `CCCC(=O)OC[C@@H](OC(=O)CCC)[C@@H](OC(=O)CCC)[C@H](Cn1c2nc(=O)[nH]c(=O)c-2nc2cc(C)c(C)cc21)OC(=O)CCC`, the Potency result in assay [1], in assay [2], in [11], in [12] and in assay [8] was “inactive” throughout. Also, the results for the Potency in [5], in assay [6] and in assay [7] were 8.71 µM (active), 8.71 µM (active) and 13.8 µM (active), respectively.
`OCCN(CCO)c1nc(N2CCCCC2)c2nc(N(CCO)CCO)nc(N3CCCCC3)c2n1`: the Potency entry in assay [1], in [2] and in assay [9] was “inactive” each time. Further, the Potency in [5] is 9.77 µM (active).
`CC(C)C(C)(C)C(C)(C)C(C)(C)S`: the Potency result in assay [1] and in assay [2] was “inactive” each time. For the same compound, the Potency in assay [4] is 27.3 µM (active); in assay [5], 39.9 µM (active); in assay [6] it was 39.9 µM (active); in [7], 46.1 µM (active).
`CCC(CN)=C(c1ccccc1)c1ccccc1`: the Potency entry in assay [1] and in assay [2] was “inactive” in each case. For the same compound, the Potency in [5] was 4.36 µM (active); in assay [6], 4.36 µM (active); in [7], 15.5 µM (active).

The values are drawn from PubChem BioAssay (Tox21).
